Data from PubChem BioAssay (EPA / NIEHS).
Several values for one entry are separate records, joined by “and”; a condition that tells them apart may be missing. Equal entries are not always repeated. The source holds several records for some structures; these can differ, active in one and inactive in another. Activity calls are given as the source filed them. How the source made its calls: active means hit-call score of the fitted dose curve at least 0.9, where 1 is the maximum; inactive means score below 0.9.

How the values were obtained:
[1] = read-out: Macrophage colony-stimulating factor (MCSF), CSF1 (gene 1435); assay: BSK_hDFCGF_MCSF: BioMAP Diversity Plus: hDFCGF Assay for Macrophage colony-stimulating factor (MCSF) Biomarker Activity (AID 2283060); settings: primary human foreskin fibroblasts; actives raise or lower the signal
Procedure, shortened: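 fibroblasts (human foreskin, primary), 24 h post-dose; M-CSF by ELISA; bidirectional fit, DMSO = baseline.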

[2] = BSK_hDFCGF_SRB: Viability Assessment in the BioMAP Diversity Plus: hDFCGF Assay (AID 2283061); settings: primary human foreskin fibroblasts;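 further: cells exposed to compound for 24 h before the read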
Procedure, shortened: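 SRB-based viability read on primary human skin fibroblasts at 24 h: TCA fixation, 0.1% dye, 560 nm. Gain or loss of signal is fitted against the DMSO negative control.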

[3] = read-out: TIMP metallopeptidase inhibitor 1 (TIMP1), TIMP1 (gene 7076); assay: BSK_hDFCGF_TIMP1: BioMAP Diversity Plus: hDFCGF Assay for TIMP metallopeptidase inhibitor 1 (TIMP1) Biomarker Activity (AID 2283062); settings: primary human foreskin fibroblasts; actives raise or lower the signal
Procedure, shortened: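 Bidirectional curve fitting against DMSO baseline yielded this endpoint, based on ELISA detection of TIMP-1 in primary human foreskin fibroblasts exposed to compound for 24 h.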

[4] = read-out: Monokine induced gamma interferon (MIG), CXCL9 (gene 4283); assay: BSK_hDFCGF_MIG: BioMAP Diversity Plus: hDFCGF Assay for Monokine induced gamma interferon (MIG) Biomarker Activity (AID 2283063); settings: primary human foreskin fibroblasts; actives raise or lower the signal
Procedure, shortened: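 Endpoint derived by bidirectional fitting relative to DMSO; MIG quantified via ELISA in primary human foreskin fibroblasts harvested 24 h after dosing.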

[5] = read-out: Matrix Metallopeptidase 1 (MMP1), MMP1 (gene 4312); assay: BSK_hDFCGF_MMP1: BioMAP Diversity Plus: hDFCGF Assay for Matrix Metallopeptidase 1 (MMP1) Biomarker Activity (AID 2283064); settings: primary human foreskin fibroblasts; actives raise or lower the signal
Procedure, shortened: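 hDFCGF primary fibroblasts (human foreskin); chemical added; 24 h; MMP1 by ELISA; bidirectional fit vs DMSO.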

[6] = read-out: Vascular cell adhesion molecule 1 (VCAM1), VCAM1 (gene 7412); assay: BSK_hDFCGF_VCAM1: BioMAP Diversity Plus: hDFCGF Assay for Vascular cell adhesion molecule 1 (VCAM1) Biomarker Activity (AID 2283065); settings: primary human foreskin fibroblasts; actives raise or lower the signal;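 on AC50: VCAM-1 protein level quantified by ELISA after 24 h chemical exposure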
Procedure, shortened: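 Measured after 24 h chemical treatment of primary human skin fibroblasts, VCAM-1 was detected by ELISA and concentration-response analysed in both directions versus DMSO vehicle.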

[7] = read-out: Plasminogen activator inhibitor-1 (PAI1), SERPINE1 (gene 5054); assay: BSK_hDFCGF_PAI1: BioMAP Diversity Plus: hDFCGF Assay for Plasminogen activator inhibitor-1 (PAI1) Biomarker Activity (AID 2283066); settings: primary human foreskin fibroblasts; actives raise or lower the signal
Procedure, shortened: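 PAI-1 levels, determined by ELISA, served as the endpoint in human foreskin fibroblast cultures exposed to compound for 24 h, with DMSO as baseline.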

[8] = read-out: Intercellular Adhesion Molecule 1 (ICAM1), ICAM1 (gene 3383); assay: BSK_KF3CT_ICAM1: BioMAP Diversity Plus: KF3CT Assay for Intercellular Adhesion Molecule 1 (ICAM1) Biomarker Activity (AID 2283067); settings: primary human keratinocytes with fibroblasts; actives raise or lower the signal
Procedure, shortened: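 Bidirectional curve fitting against a DMSO baseline was applied to ICAM-1 ELISA signal from primary human skin co-cultures harvested 24 h after treatment, with SRB staining of parallel wells for overt cytotoxicity.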

[9] = read-out: Interferon-gamma inducible Protein 10 (IP10), CXCL10 (gene 3627); assay: BSK_KF3CT_IP10: BioMAP Diversity Plus: KF3CT Assay for Interferon-gamma inducible Protein 10 (IP10) Biomarker Activity (AID 2283068); settings: primary human keratinocytes with fibroblasts; actives raise or lower the signal
Procedure, shortened: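 ELISA read-out of IP-10 after 24 h chemical dosing of human skin primary co-culture (keratinocytes, foreskin fibroblasts). Gain or loss of signal relative to DMSO, bidirectional curve fit.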

[10] = BSK_KF3CT_SRB: Viability Assessment in the BioMAP Diversity Plus: KF3CT Assay (AID 2283069); settings: primary human keratinocytes with fibroblasts;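 further: total protein by sulforhodamine B staining as a cytotoxicity measure; read 24 h after compound addition; fitted for both signal gain and loss against DMSO baseline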
Procedure, shortened: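 Keratinocytes co-cultured with foreskin fibroblasts (human primary); chemical added, 24 h; fix 10% TCA, stain 0.1% SRB, A560. Bidirectional fit vs DMSO.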

Measured: AC50

COC(=O)c1ccccc1CS(=O)(=O)NC(=O)Nc1nc(OC)cc(OC)n1
inactive: all assays above

O=C(NC(=O)c1c(F)cccc1F)Nc1ccc(OC(F)(F)C(F)OC(F)(F)F)c(Cl)c1 (stereo not given)
inactive: all assays above

CNC(=O)Oc1cccc(N=CN(C)C)c1
active: [1] 15.9 µM | [4] 15.4 µM | [6] 8.35 µM
inactive: all other assays above

N#Cc1c(Cl)c(Cl)c(Cl)c(C#N)c1Cl
active: [1] 1.11 µM | [2] 0.148 µM | [3] 2.58 µM | [4] 0.148 µM | [5] 0.986 µM | [6] 1.08 µM | [7] 615 nM | [8] 0.786 µM | [9] 0.585 µM | [10] 1.49 µM

O=C(O)CCCOc1ccc(Cl)cc1Cl
active: [9] 23.6 µM
inactive: all other assays above

O=S(=O)(O)C(F)(F)C(F)(F)C(F)(F)C(F)(F)C(F)(F)C(F)(F)C(F)(F)C(F)(F)F
inactive: [1] | [2] | [3] | [4] | [5] | [6] | [7] | [8] | [9] | [10]
active: [1] 48.1 µM and 48.4 µM | [2] 20 µM | [3] 0.485 µM | [4] 30 µM and 50.4 µM | [6] 20 µM and 29.6 µM and 30 µM | [7] 20 µM and 48.5 µM | [8] 29.9 µM | [9] 23.1 µM [middle of 5 runs] | [10] 39.2 µM and 29.9 µM

CCC(C)(C)C(=O)OC1=C(c2ccc(Cl)cc2Cl)C(=O)OC12CCCCC2
active: [1] 5.55 µM | [2] 11.4 µM | [3] 5.42 µM | [4] 9.84 µM | [5] 7.8 µM | [6] 9.68 µM | [7] 6680 nM | [8] 29.5 µM | [9] 29.9 µM | [10] 31.9 µM

COC(=O)c1ccccc1S(=O)(=O)NC(=O)N(C)c1nc(C)nc(OC)n1
inactive: all assays above

COc1nn(CSP(=S)(OC)OC)c(=O)s1
inactive: all assays above

Cc1cc(C)nc(NC(=O)NS(=O)(=O)c2ccccc2C(=O)OC2COC2)n1
inactive: all assays above

N#CN
inactive: all assays above

Oc1cc(Cl)ccc1Oc1ccc(Cl)cc1Cl
active: [1] 10.7 µM [middle of 4 runs] | [2] 13.1 µM and 9.31 µM and 17 µM | [3] 20 µM [middle of 4 runs] | [4] 20.4 µM and 14.1 µM and 23.9 µM | [5] 29.9 µM and 12.3 µM and 26.1 µM | [6] 8.72 µM [middle of 4 runs] | [7] 6.96 µM and 8.43 µM and 7.44 µM | [8] 32.2 µM [middle of 4 runs] | [9] 33.7 µM and 29 µM | [10] 30.1 µM and 14.4 µM and 28.2 µM
inactive: [9]

CC(C)(C)C(O)C(Oc1ccc(Cl)cc1)n1cncn1 (stereo not given)
inactive: all assays above

CC(C)N(C(=O)COc1nnc(C(F)(F)F)s1)c1ccc(F)cc1
active: [1] 28.9 µM | [5] 17.7 µM | [6] 8.54 µM | [9] 30.8 µM
inactive: all other assays above

COC(=O)c1ccccc1S(=O)(=O)NC(=O)Nc1nc(C)nc(OC)n1
inactive: all assays above

CCOC1Oc2ccc(OS(C)(=O)=O)cc2C1(C)C (stereo not given)
inactive: all assays above
